PubChem BioAssay AID1159580 (chemical genetic matrix, 2015)
Hit rate of the full screen: of about 5,500 compounds, about 2,000 (36%) were called active. Inconclusive results (about 18%) are left out. Rule as the data show it: active = normalized growth mostly below about 0.91 (no sharp cut-off); inconclusive = no clear call, values can overlap the other calls; inactive = mostly above about 0.92. The list shows a part of the results.

Assay: chemical genetic growth profiling, strain panel (AID 1159580);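 also: tested at 20 µM; growth read once vehicle control cultures reached saturation at 30 °C; 1 = growth at the plate median or of vehicle wells; lower values mean less growth of the strain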
Settings: growth OD

Measured: normalized growth

COc1cc(OC)c2c(c1)O[C@H](c1cc(OC)c(OC)c(OC)c1)[C@H](OC(=O)c1cc(OC)c(OC)c(OC)c1)C2
inactive: S. cerevisiae deletion strains, locus YAL013W, strain DEP1, active compounds read low 1.01 | S. cerevisiae deletion strains, locus YBR021W, strain FUR4, active compounds read low 0.998 | S. cerevisiae deletion strains, locus YBR229C, strain ROT2, active compounds read low 1.02 | S. cerevisiae deletion strains, locus YCL029C, strain bik1, active compounds read low 1.01 | S. cerevisiae deletion strains, locus YDL035C, strain GPR1, active compounds read low 0.994 | S. cerevisiae deletion strains, locus YDL074C, strain BRE1, active compounds read low 0.996 | S. cerevisiae deletion strains, locus YDL101C, strain DUN1, active compounds read low 1 | S. cerevisiae deletion strains, locus YDL134C, strain PPH21, active compounds read low 1 | S. cerevisiae deletion strains, locus YDL185W, strain tfp1, active compounds read low 1.01 | S. cerevisiae deletion strains, locus YDL192W, strain arf1, active compounds read low 1 | S. cerevisiae deletion strains, locus YDR101C, strain arx1, active compounds read low 0.999 | S. cerevisiae deletion strains, locus YDR150W, strain NUM1, active compounds read low 1.01 | S. cerevisiae deletion strains, locus YDR162C, strain NBP2, active compounds read low 1 | S. cerevisiae deletion strains, locus YDR318W, strain mcm21, active compounds read low 0.997 | S. cerevisiae deletion strains, locus YDR388W, active compounds read low 1 | S. cerevisiae deletion strains, locus YDR502C, strain sam2, active compounds read low 0.991 | S. cerevisiae deletion strains, locus YEL061C, strain CIN8, active compounds read low 1.01 | S. cerevisiae deletion strains, locus YER110C, active compounds read low 1 | S. cerevisiae deletion strains, locus YER155C, strain BEM2, active compounds read low 1 | S. cerevisiae deletion strains, locus YER167W, strain BCK2, active compounds read low 1.02 | S. cerevisiae deletion strains, locus YGL078C, strain dbp3, active compounds read low 1 | S. cerevisiae deletion strains, locus YGL086W, strain mad1, active compounds read low 0.991 | S. cerevisiae deletion strains, locus YGL248W, strain PDE1, active compounds read low 1.01 | S. cerevisiae deletion strains, locus YGR078C, strain PAC10, active compounds read low 1.02 | S. cerevisiae deletion strains, locus YGR135W, strain pre9, active compounds read low 0.994 | S. cerevisiae deletion strains, locus YGR229C, strain SMI1, active compounds read low 0.993 | S. cerevisiae deletion strains, locus YGR252W, strain gcn5, active compounds read low 0.933 | S. cerevisiae deletion strains, locus YHR030C, strain SLT2, active compounds read low 1.01 | S. cerevisiae deletion strains, locus YHR079C, strain IRE1 (second series), active compounds read low 1 | S. cerevisiae deletion strains, locus YHR094C, strain hxt1, active compounds read low 0.996 | S. cerevisiae deletion strains, locus YHR129C, strain ARP1, active compounds read low 1.01 | S. cerevisiae deletion strains, locus YHR200W, strain rpn10, active compounds read low 0.999 | S. cerevisiae deletion strains, locus YIL066C, strain RNR3, active compounds read low 0.997 | S. cerevisiae deletion strains, locus YIL073C, strain SPO22, active compounds read low 0.995 | S. cerevisiae deletion strains, locus YIL125W, strain kgd1, active compounds read low 1 | S. cerevisiae deletion strains, locus YIR030C, strain dcg1, active compounds read low 1.01 | S. cerevisiae deletion strains, locus YJL095W, strain BCK1, active compounds read low 1.01 | S. cerevisiae deletion strains, locus YJL134W, strain LCB3, active compounds read low 1.01 | S. cerevisiae deletion strains, locus YJL168C, strain set2, active compounds read low 1 | S. cerevisiae deletion strains, locus YJL187C, strain SWE1 (second series), active compounds read low 1 | S. cerevisiae deletion strains, locus YJR043C, strain POL32, active compounds read low 0.992 | S. cerevisiae deletion strains, locus YJR075W, strain HOC1, active compounds read low 1 | S. cerevisiae deletion strains, locus YKL009W, strain mrt4, active compounds read low 0.983 | S. cerevisiae deletion strains, locus YKL068W, active compounds read low 1.01 | S. cerevisiae deletion strains, locus YKL085W, strain MDH1 (second series), active compounds read low 0.993 | S. cerevisiae deletion strains, locus YKL085W, strain MDH1, active compounds read low 0.993 | S. cerevisiae deletion strains, locus YKL190W, strain CNB1, active compounds read low 0.998 | S. cerevisiae deletion strains, locus YKR001C, strain vps1, active compounds read low 0.99 | S. cerevisiae deletion strains, locus YLR039C, strain RIC1, active compounds read low 1.01 | S. cerevisiae deletion strains, locus YLR058C, strain SHM2, active compounds read low 1.01 | S. cerevisiae deletion strains, locus YLR102C, strain apc9, active compounds read low 1 | S. cerevisiae deletion strains, locus YLR262C, strain YPT6, active compounds read low 1.02 | S. cerevisiae deletion strains, locus YLR268W, strain sec22, active compounds read low 1.01 | S. cerevisiae deletion strains, locus YLR330W, strain CHS5, active compounds read low 1.01 | S. cerevisiae deletion strains, locus YLR342W, strain FKS1 (second series), active compounds read low 1 | S. cerevisiae deletion strains, locus YLR371W, strain rom2, active compounds read low 1.01 | S. cerevisiae deletion strains, locus YLR418C, strain cdc73, active compounds read low 0.973 | S. cerevisiae deletion strains, locus YML016C, strain PPZ1, active compounds read low 1 | S. cerevisiae deletion strains, locus YML032C, strain rad52, active compounds read low 0.992 | S. cerevisiae deletion strains, locus YML124C, strain tub3, active compounds read low 1 | S. cerevisiae deletion strains, locus YMR078C, strain ctf18, active compounds read low 1 | S. cerevisiae deletion strains, locus YMR223W, strain ubp8, active compounds read low 0.994 | S. cerevisiae deletion strains, locus YMR263W, strain SAP30, active compounds read low 1 | S. cerevisiae deletion strains, locus YMR307W, strain GAS1, active compounds read low 0.951 | S. cerevisiae deletion strains, locus YNL067W, strain RPL9B, active compounds read low 1.01 | S. cerevisiae deletion strains, locus YNL128W, strain TEP1, active compounds read low 1.02 | S. cerevisiae deletion strains, locus YNL153C, strain GIM3, active compounds read low 1.01 | S. cerevisiae deletion strains, locus YNL233W, strain BNI4, active compounds read low 1 | S. cerevisiae deletion strains, locus YNL250W, strain rad50, active compounds read low 1 | S. cerevisiae deletion strains, locus YNL271C, strain bni1, active compounds read low 1.01 | S. cerevisiae deletion strains, locus YNL298W, strain CLA4, active compounds read low 1.01 | S. cerevisiae deletion strains, locus YNL307C, strain MCK1, active compounds read low 1 | S. cerevisiae deletion strains, locus YNL322C, strain KRE1, active compounds read low 1 | S. cerevisiae deletion strains, locus YNR052C, strain pop2, active compounds read low 1.01 | S. cerevisiae deletion strains, locus YOL006C, strain TOP1, active compounds read low 0.983 | S. cerevisiae deletion strains, locus YOL012C, strain htz1 0.884 | S. cerevisiae deletion strains, locus YOL147C, strain pex11, active compounds read low 0.996 | S. cerevisiae deletion strains, locus YOR061W, strain CKA2, active compounds read low 1 | S. cerevisiae deletion strains, locus YOR069W, strain VPS5, active compounds read low 0.999 | S. cerevisiae deletion strains, locus YOR136W, strain idh2, active compounds read low 0.997 | S. cerevisiae deletion strains, locus YOR144C, strain elg1, active compounds read low 1 | S. cerevisiae deletion strains, locus YOR184W, strain ser1, active compounds read low 0.987 | S. cerevisiae deletion strains, locus YOR316C, strain cot1, active compounds read low 1 | S. cerevisiae deletion strains, locus YPL055C, strain LGE1, active compounds read low 0.989 | S. cerevisiae deletion strains, locus YPL241C, strain CIN2, active compounds read low 0.986 | S. cerevisiae deletion strains, locus YPR119W, strain clb2, active compounds read low 0.995 | S. cerevisiae deletion strains, locus YPR141C, strain kar3, active compounds read low 1 | S. cerevisiae deletion strains, locus YPR163C, strain tif3, active compounds read low 0.997 | S. cerevisiae deletion strains, locus YPR167C, strain met16, active compounds read low 1.01 | S. cerevisiae deletion strains, strain wtn01, active compounds read low 0.992 | S. cerevisiae strains, strain wild type, active compounds read low 1.01
